In PubChem BioAssay AID1159580 (chemical genetic matrix, 2015):
“And” between values parts separate entries of the source, which are not always exact repeats. Equal values may be shown once. Out of some 5,500 compounds screened, about 2,000 (36%) were called active. Another 18% or so got no clear call; they are omitted. The list shows a part of the results. Unmarked numbers belong to inactive results. No stated cut-off is given here; in the data, active means normalized growth mostly below about 0.91 (no sharp cut-off); inconclusive means no clear call, values can overlap the other calls; inactive means mostly above about 0.92.

Assay: chemical genetic growth profiling, strain panel (AID 1159580);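 further: tested at 20 µM; growth read once vehicle control cultures reached saturation at 30 °C; 1 = growth at the plate median or of vehicle wells; lower values mean less growth of the strain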
Conditions: growth OD

With `O=C(O)c1cccnc1Nc1cccc(C(F)(F)F)c1` the normalized growth (S. cerevisiae deletion strains, locus YAL013W, strain DEP1, active compounds read low) was 0.97, the normalized growth (S. cerevisiae deletion strains, locus YAL040C, strain CLN3, active compounds read low) was 1.02 and the normalized growth (S. cerevisiae deletion strains, locus YBR021W, strain FUR4, active compounds read low) was 0.922. It also gave a normalized growth (S. cerevisiae deletion strains, locus YBR229C, strain ROT2, active compounds read low) of 0.964, a normalized growth (S. cerevisiae deletion strains, locus YCL029C, strain bik1, active compounds read low) of 0.944 and a normalized growth (S. cerevisiae deletion strains, locus YCL061C, strain MRC1 (second series), active compounds read low) of 1. It also gave a normalized growth (S. cerevisiae deletion strains, locus YDL035C, strain GPR1, active compounds read low) of 0.984, a normalized growth (S. cerevisiae deletion strains, locus YDL074C, strain BRE1, active compounds read low) of 0.999 and a normalized growth (S. cerevisiae deletion strains, locus YDL101C, strain DUN1, active compounds read low) of 0.981. For the same molecule, the normalized growth (S. cerevisiae deletion strains, locus YDL134C, strain PPH21, active compounds read low) was 0.946, the normalized growth (S. cerevisiae deletion strains, locus YDL185W, strain tfp1, active compounds read low) was 0.896 (active) and the normalized growth (S. cerevisiae deletion strains, locus YDL192W, strain arf1, active compounds read low) was 0.942. The normalized growth (S. cerevisiae deletion strains, locus YDR101C, strain arx1, active compounds read low) was 0.967, the normalized growth (S. cerevisiae deletion strains, locus YDR150W, strain NUM1, active compounds read low) was 0.975 and the normalized growth (S. cerevisiae deletion strains, locus YDR162C, strain NBP2, active compounds read low) was 0.968. It also gave a normalized growth (S. cerevisiae deletion strains, locus YDR318W, strain mcm21, active compounds read low) of 0.953, a normalized growth (S. cerevisiae deletion strains, locus YDR363W, strain ESC2, active compounds read low) of 1 and a normalized growth (S. cerevisiae deletion strains, locus YDR388W, active compounds read low) of 0.941. The normalized growth (S. cerevisiae deletion strains, locus YDR502C, strain sam2, active compounds read low) was 0.963, the normalized growth (S. cerevisiae deletion strains, locus YEL061C, strain CIN8, active compounds read low) was 0.972 and the normalized growth (S. cerevisiae deletion strains, locus YER002W, strain NOP16, active compounds read low) was 0.973. It also gave a normalized growth (S. cerevisiae deletion strains, locus YER110C, active compounds read low) of 0.954, a normalized growth (S. cerevisiae deletion strains, locus YER155C, strain BEM2, active compounds read low) of 0.931 and a normalized growth (S. cerevisiae deletion strains, locus YER167W, strain BCK2, active compounds read low) of 0.957. It also gave a normalized growth (S. cerevisiae deletion strains, locus YGL078C, strain dbp3, active compounds read low) of 0.943, a normalized growth (S. cerevisiae deletion strains, locus YGL086W, strain mad1, active compounds read low) of 0.963 and a normalized growth (S. cerevisiae deletion strains, locus YGL248W, strain PDE1, active compounds read low) of 0.989. The normalized growth (S. cerevisiae deletion strains, locus YGR135W, strain pre9, active compounds read low) was 0.95, the normalized growth (S. cerevisiae deletion strains, locus YGR229C, strain SMI1, active compounds read low) was 0.978 and the normalized growth (S. cerevisiae deletion strains, locus YGR252W, strain gcn5, active compounds read low) was 0.911. For the same molecule, the normalized growth (S. cerevisiae deletion strains, locus YHR030C, strain SLT2, active compounds read low) was 0.949, the normalized growth (S. cerevisiae deletion strains, locus YHR079C, strain IRE1 (second series), active compounds read low) was 0.942 and the normalized growth (S. cerevisiae deletion strains, locus YHR094C, strain hxt1, active compounds read low) was 0.941. The normalized growth (S. cerevisiae deletion strains, locus YHR129C, strain ARP1, active compounds read low) was 0.953, the normalized growth (S. cerevisiae deletion strains, locus YHR200W, strain rpn10, active compounds read low) was 0.945 and the normalized growth (S. cerevisiae deletion strains, locus YIL066C, strain RNR3, active compounds read low) was 0.973. The normalized growth (S. cerevisiae deletion strains, locus YIL073C, strain SPO22, active compounds read low) was 0.954, the normalized growth (S. cerevisiae deletion strains, locus YIL125W, strain kgd1, active compounds read low) was 0.919 (active) and the normalized growth (S. cerevisiae deletion strains, locus YIR030C, strain dcg1, active compounds read low) was 0.939. For the same molecule, the normalized growth (S. cerevisiae deletion strains, locus YJL095W, strain BCK1, active compounds read low) was 0.996, the normalized growth (S. cerevisiae deletion strains, locus YJL134W, strain LCB3, active compounds read low) was 0.953 and the normalized growth (S. cerevisiae deletion strains, locus YJL168C, strain set2, active compounds read low) was 0.941. For the same molecule, the normalized growth (S. cerevisiae deletion strains, locus YJL187C, strain SWE1 (second series), active compounds read low) was 1, the normalized growth (S. cerevisiae deletion strains, locus YJR043C, strain POL32, active compounds read low) was 0.991 and the normalized growth (S. cerevisiae deletion strains, locus YJR075W, strain HOC1, active compounds read low) was 0.981 and 1.02. The normalized growth (S. cerevisiae deletion strains, locus YKL009W, strain mrt4, active compounds read low) was 0.944, the normalized growth (S. cerevisiae deletion strains, locus YKL068W, active compounds read low) was 0.912 (active) and the normalized growth (S. cerevisiae deletion strains, locus YKL085W, strain MDH1 (second series), active compounds read low) was 0.916 (active). The normalized growth (S. cerevisiae deletion strains, locus YKL085W, strain MDH1, active compounds read low) was 0.916 (active), the normalized growth (S. cerevisiae deletion strains, locus YKL190W, strain CNB1, active compounds read low) was 0.979 and the normalized growth (S. cerevisiae deletion strains, locus YKR001C, strain vps1, active compounds read low) was 0.949. It also gave a normalized growth (S. cerevisiae deletion strains, locus YLR039C, strain RIC1, active compounds read low) of 0.966, a normalized growth (S. cerevisiae deletion strains, locus YLR058C, strain SHM2, active compounds read low) of 0.969 and a normalized growth (S. cerevisiae deletion strains, locus YLR102C, strain apc9, active compounds read low) of 0.938. For the same molecule, the normalized growth (S. cerevisiae deletion strains, locus YLR262C, strain YPT6, active compounds read low) was 0.975, the normalized growth (S. cerevisiae deletion strains, locus YLR268W, strain sec22, active compounds read low) was 0.978 and the normalized growth (S. cerevisiae deletion strains, locus YLR330W, strain CHS5, active compounds read low) was 0.943. For the same molecule, the normalized growth (S. cerevisiae deletion strains, locus YLR342W, strain FKS1 (second series), active compounds read low) was 0.936, the normalized growth (S. cerevisiae deletion strains, locus YLR371W, strain rom2, active compounds read low) was 0.951 and the normalized growth (S. cerevisiae deletion strains, locus YLR418C, strain cdc73, active compounds read low) was 0.909. The normalized growth (S. cerevisiae deletion strains, locus YML016C, strain PPZ1, active compounds read low) was 0.967, the normalized growth (S. cerevisiae deletion strains, locus YML032C, strain rad52, active compounds read low) was 0.966 and the normalized growth (S. cerevisiae deletion strains, locus YML124C, strain tub3, active compounds read low) was 0.933 (active). For the same molecule, the normalized growth (S. cerevisiae deletion strains, locus YMR078C, strain ctf18, active compounds read low) was 0.945, the normalized growth (S. cerevisiae deletion strains, locus YMR223W, strain ubp8, active compounds read low) was 0.958 and the normalized growth (S. cerevisiae deletion strains, locus YMR263W, strain SAP30, active compounds read low) was 0.973. For the same molecule, the normalized growth (S. cerevisiae deletion strains, locus YMR307W, strain GAS1, active compounds read low) was 0.881, the normalized growth (S. cerevisiae deletion strains, locus YNL067W, strain RPL9B, active compounds read low) was 1.02 and the normalized growth (S. cerevisiae deletion strains, locus YNL153C, strain GIM3, active compounds read low) was 0.991. For the same molecule, the normalized growth (S. cerevisiae deletion strains, locus YNL175C, strain NOP13, active compounds read low) was 0.981, the normalized growth (S. cerevisiae deletion strains, locus YNL197C, strain WHI3, active compounds read low) was 1 and the normalized growth (S. cerevisiae deletion strains, locus YNL224C, strain SQS1, active compounds read low) was 0.969. For the same molecule, the normalized growth (S. cerevisiae deletion strains, locus YNL233W, strain BNI4, active compounds read low) was 0.988, the normalized growth (S. cerevisiae deletion strains, locus YNL250W, strain rad50, active compounds read low) was 0.9 and the normalized growth (S. cerevisiae deletion strains, locus YNL271C, strain bni1, active compounds read low) was 0.916 (active). For the same molecule, the normalized growth (S. cerevisiae deletion strains, locus YNL298W, strain CLA4, active compounds read low) was 0.942, the normalized growth (S. cerevisiae deletion strains, locus YNL307C, strain MCK1, active compounds read low) was 0.937 and the normalized growth (S. cerevisiae deletion strains, locus YNL322C, strain KRE1, active compounds read low) was 0.969 and 1.02. For the same molecule, the normalized growth (S. cerevisiae deletion strains, locus YNR052C, strain pop2, active compounds read low) was 0.949, the normalized growth (S. cerevisiae deletion strains, locus YOL006C, strain TOP1, active compounds read low) was 0.99 and the normalized growth (S. cerevisiae deletion strains, locus YOL012C, strain htz1) was 1.13. It also gave a normalized growth (S. cerevisiae deletion strains, locus YOL147C, strain pex11, active compounds read low) of 0.935, a normalized growth (S. cerevisiae deletion strains, locus YOR061W, strain CKA2, active compounds read low) of 0.974 and a normalized growth (S. cerevisiae deletion strains, locus YOR069W, strain VPS5, active compounds read low) of 0.956. It also gave a normalized growth (S. cerevisiae deletion strains, locus YOR083W, strain WHI5 (second series), active compounds read low) of 0.992, a normalized growth (S. cerevisiae deletion strains, locus YOR136W, strain idh2, active compounds read low) of 0.98 and a normalized growth (S. cerevisiae deletion strains, locus YOR144C, strain elg1, active compounds read low) of 0.944. For the same molecule, the normalized growth (S. cerevisiae deletion strains, locus YOR184W, strain ser1, active compounds read low) was 0.968, the normalized growth (S. cerevisiae deletion strains, locus YOR316C, strain cot1, active compounds read low) was 0.931 and the normalized growth (S. cerevisiae deletion strains, locus YPL055C, strain LGE1, active compounds read low) was 1.04 and 1.01. The normalized growth (S. cerevisiae deletion strains, locus YPR119W, strain clb2, active compounds read low) was 0.934, the normalized growth (S. cerevisiae deletion strains, locus YPR141C, strain kar3, active compounds read low) was 0.895 (active) and the normalized growth (S. cerevisiae deletion strains, locus YPR163C, strain tif3, active compounds read low) was 0.95. It also gave a normalized growth (S. cerevisiae deletion strains, locus YPR167C, strain met16, active compounds read low) of 0.938, a normalized growth (S. cerevisiae deletion strains, strain wtn01, active compounds read low) of 0.957 and a normalized growth (S. cerevisiae strains, strain wild type, active compounds read low) of 0.981.
